# Assay results from PubChem BioAssay (EPA / NIEHS).
# Inconclusive results are not listed. Calls of active or inactive are those of the source. The calls were made as follows, unless noted: active = hit-call score of the fitted dose curve at least 0.9, where 1 is the maximum; inconclusive = response in the unintended direction; inactive = score below 0.9.
# Columns and labels:
# [1] = BSK_SAg_Proliferation: Cell Proliferation Assessment in the BioMAP Diversity Plus: SAg Assay (AID 2283095; active = hit-call score of the fitted dose curve at least 0.9, where 1 is the maximum; inactive = score below 0.9;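 also: relative cell number as total protein by SRB absorbance in sub-confluent culture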); settings: primary human HUVEC with PBMC
# Method in brief: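 Cells (endothelium plus PBMC, human primary) were dosed with chemical, cultured 96 h, fixed in 10% TCA and stained with 0.1% SRB. Absorbance at 560 nm gave relative protein, fitted bidirectionally relative to DMSO.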
# [2] = BSK_SAg_SRB: Viability Assessment in the BioMAP Diversity Plus: SAg Assay (AID 2283096; active = hit-call score of the fitted dose curve at least 0.9, where 1 is the maximum; inactive = score below 0.9;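 also: cells read one day after compound addition; hits may be either gain or loss of signal compared with DMSO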); settings: primary human HUVEC with PBMC
# Method in brief: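 Human umbilical vein endothelial cells co-cultured with PBMC, read 24 h after compound dosing. Total protein measured by sulforhodamine B staining (0.1% SRB after 10% TCA fixation, absorbance 560 nm); bidirectional fit versus DMSO baseline.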
# [3] = biological target: human CYP2C9, CYP2C9 (gene 1559) (UniProt P11712); assay: NVS_ADME_hCYP2C9: NovaScreen (NVS) CYP450-related Enzyme Activity (ADME) Assay for human CYP2C9 (AID 2283108)
# human CYP2C9, CYP2C9 (gene 1559), sequence (P11712 whole entry, looked up): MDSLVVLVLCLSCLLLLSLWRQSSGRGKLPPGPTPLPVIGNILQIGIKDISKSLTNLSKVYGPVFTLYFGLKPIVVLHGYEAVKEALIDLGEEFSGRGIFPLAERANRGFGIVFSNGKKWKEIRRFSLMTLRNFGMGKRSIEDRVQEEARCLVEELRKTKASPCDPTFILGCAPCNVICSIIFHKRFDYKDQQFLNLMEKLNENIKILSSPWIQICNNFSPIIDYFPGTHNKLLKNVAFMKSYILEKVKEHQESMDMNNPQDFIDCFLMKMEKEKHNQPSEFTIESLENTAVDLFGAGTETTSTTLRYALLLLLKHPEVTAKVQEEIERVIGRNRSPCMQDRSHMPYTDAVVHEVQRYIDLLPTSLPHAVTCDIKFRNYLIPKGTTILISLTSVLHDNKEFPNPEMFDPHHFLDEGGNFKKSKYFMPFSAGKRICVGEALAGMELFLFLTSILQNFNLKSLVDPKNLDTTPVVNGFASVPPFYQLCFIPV
# Method in brief: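 Recombinant human CYP2C9 expressed in SF9 cells, fluorogenic substrate, fluorescence read 0.75 h after dosing. Chemicals first run in duplicate at 10 uM, with actives followed in concentration series; loss of signal versus acetonitrile baseline.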
# [4] = biological target: Cytochrome P450 2C19 (Homo sapiens) (UniProt P33261); assay: NVS_ADME_hCYP2C19: NovaScreen (NVS) CYP450-related Enzyme Activity (ADME) Assay for human CYP2C19 (AID 2283113);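 also: potency for inhibition seen as loss of fluorescent signal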
# Method in brief: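 Cell-free recombinant human CYP2C19 from insect cells, fluorescent substrate; activity read by fluorescence intensity 1 h after dosing. Primary screen in duplicate at 10 uM; actives retested in concentration series. Signal loss versus acetonitrile negative control.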
# [5] = biological target: human CYP19A1, CYP19A1 (gene 1588) (UniProt P11511); assay: NVS_ADME_hCYP19A1: NovaScreen (NVS) CYP450-related Enzyme Activity (ADME) Assay for human CYP19A1 (AID 2283098);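 as to AC50: potency for inhibitors seen as loss of fluorescent enzyme signal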
# human CYP19A1, CYP19A1 (gene 1588), sequence (P11511 whole entry, looked up): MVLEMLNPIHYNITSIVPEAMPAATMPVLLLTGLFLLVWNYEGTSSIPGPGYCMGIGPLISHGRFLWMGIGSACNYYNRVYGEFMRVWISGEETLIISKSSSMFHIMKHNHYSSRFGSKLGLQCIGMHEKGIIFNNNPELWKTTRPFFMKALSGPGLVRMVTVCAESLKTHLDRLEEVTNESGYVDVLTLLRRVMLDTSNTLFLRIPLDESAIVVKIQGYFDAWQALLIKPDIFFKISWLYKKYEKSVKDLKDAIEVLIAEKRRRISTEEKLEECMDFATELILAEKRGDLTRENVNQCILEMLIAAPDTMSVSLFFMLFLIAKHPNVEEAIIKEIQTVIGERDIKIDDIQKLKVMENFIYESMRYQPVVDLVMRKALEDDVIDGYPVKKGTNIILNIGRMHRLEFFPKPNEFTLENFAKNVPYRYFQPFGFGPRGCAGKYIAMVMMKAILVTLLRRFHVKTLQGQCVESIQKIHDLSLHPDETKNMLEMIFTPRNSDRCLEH
# Method in brief: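 Recombinant enzyme in a cell-free format, read 0.5 h after dosing by fluorescence from a fluorogenic substrate. Loss of signal was fitted against acetonitrile as baseline. Primary screen in duplicate at 10 uM, actives then tested in concentration series.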
# [6] = biological target: human CYP1A2, CYP1A2 (gene 1544) (UniProt P05177); assay: NVS_ADME_hCYP1A2: NovaScreen (NVS) CYP450-related Enzyme Activity (ADME) Assay for human CYP1A2 (AID 2283102);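 as to AC50: potency for inhibition since loss of fluorescence marks reduced CYP1A2 activity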
# human CYP1A2, CYP1A2 (gene 1544), sequence (P05177 whole entry, looked up): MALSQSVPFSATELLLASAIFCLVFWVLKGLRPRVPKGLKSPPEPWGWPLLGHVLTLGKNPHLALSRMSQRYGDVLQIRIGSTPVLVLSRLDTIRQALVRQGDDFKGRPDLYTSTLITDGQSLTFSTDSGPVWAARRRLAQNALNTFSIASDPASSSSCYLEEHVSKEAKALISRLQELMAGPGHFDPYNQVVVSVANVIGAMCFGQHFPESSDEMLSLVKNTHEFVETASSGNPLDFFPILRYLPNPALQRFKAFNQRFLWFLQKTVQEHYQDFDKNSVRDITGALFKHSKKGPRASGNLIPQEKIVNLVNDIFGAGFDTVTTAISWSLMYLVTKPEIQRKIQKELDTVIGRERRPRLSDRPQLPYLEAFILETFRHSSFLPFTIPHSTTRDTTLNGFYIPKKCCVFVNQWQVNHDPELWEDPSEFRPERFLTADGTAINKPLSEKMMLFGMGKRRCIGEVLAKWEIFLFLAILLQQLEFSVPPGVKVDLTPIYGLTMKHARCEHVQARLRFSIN
# Method in brief: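 Recombinant human CYP1A2 from insect cells, cell-free, fluorogenic substrate; read 0.5 h after dosing with loss of fluorescence signal indicating inhibition. Primary screen in duplicate at 10 uM, acetonitrile as negative control.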
# [7] = biological target: Cytochrome P450 3A4 (Homo sapiens) (UniProt P08684); assay: NVS_ADME_hCYP3A4: NovaScreen (NVS) CYP450-related Enzyme Activity (ADME) Assay for human CYP3A4 (AID 2283110)
# Cytochrome P450 3A4 (Homo sapiens), sequence (P08684 whole entry, looked up): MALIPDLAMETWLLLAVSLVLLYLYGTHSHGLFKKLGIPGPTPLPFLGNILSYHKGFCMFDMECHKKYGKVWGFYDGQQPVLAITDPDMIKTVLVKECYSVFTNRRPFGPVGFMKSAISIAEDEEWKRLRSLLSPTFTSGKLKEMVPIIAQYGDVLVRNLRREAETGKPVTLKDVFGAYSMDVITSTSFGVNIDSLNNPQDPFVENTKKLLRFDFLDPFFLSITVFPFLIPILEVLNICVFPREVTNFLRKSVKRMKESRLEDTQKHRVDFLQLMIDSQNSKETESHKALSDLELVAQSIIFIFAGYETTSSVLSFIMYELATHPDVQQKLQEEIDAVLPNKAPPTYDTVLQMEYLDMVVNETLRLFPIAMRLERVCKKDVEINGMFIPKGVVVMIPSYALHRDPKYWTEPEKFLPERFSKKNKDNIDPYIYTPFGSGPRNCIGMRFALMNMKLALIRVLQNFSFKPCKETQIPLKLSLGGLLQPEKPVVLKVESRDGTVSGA
# Method in brief: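 Cell-free recombinant enzyme expressed in insect cells; fluorescent substrate turnover read after 0.33 h, acetonitrile as negative control. Primary screen in duplicate at 10 uM, actives then tested in concentration series.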
# [8] = biological target: rat CYP2A1, Cyp2a1 (gene 24894) (UniProt P11711); assay: NVS_ADME_rCYP2A1: NovaScreen (NVS) CYP450-related Enzyme Activity (ADME) Assay for rat CYP2A1 (AID 2283114; active = hit-call score of the fitted dose curve at least 0.9, where 1 is the maximum; inactive = score below 0.9)
# rat CYP2A1, Cyp2a1 (gene 24894), sequence (P11711 whole entry, looked up): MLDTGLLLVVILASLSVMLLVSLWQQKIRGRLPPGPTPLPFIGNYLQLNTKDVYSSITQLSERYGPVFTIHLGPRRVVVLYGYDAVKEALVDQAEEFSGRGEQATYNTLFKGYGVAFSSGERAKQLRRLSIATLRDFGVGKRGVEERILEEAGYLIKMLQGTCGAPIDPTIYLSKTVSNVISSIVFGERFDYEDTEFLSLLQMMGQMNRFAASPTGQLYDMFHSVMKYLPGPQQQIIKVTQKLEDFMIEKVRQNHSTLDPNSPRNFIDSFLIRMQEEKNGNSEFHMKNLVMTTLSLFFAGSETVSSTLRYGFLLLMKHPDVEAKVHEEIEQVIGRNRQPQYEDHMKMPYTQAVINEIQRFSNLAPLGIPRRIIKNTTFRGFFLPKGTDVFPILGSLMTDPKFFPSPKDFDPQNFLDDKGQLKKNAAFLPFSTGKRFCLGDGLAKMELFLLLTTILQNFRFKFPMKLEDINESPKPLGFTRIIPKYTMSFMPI
# Method in brief: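 Recombinant rat CYP2A1, cell-free, fluorogenic substrate turnover read by fluorescence intensity 0.75 h after dosing. Primary screen at 10 uM in duplicate; actives rerun as concentration-response up to 20 uM; loss of signal versus acetonitrile control.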
# [9] = biological target: rat CYP2A2, Cyp2a2 (gene 24895) (UniProt P15149); assay: NVS_ADME_rCYP2A2: NovaScreen (NVS) CYP450-related Enzyme Activity (ADME) Assay for rat CYP2A2 (AID 2283116)
# rat CYP2A2, Cyp2a2 (gene 24895), sequence (P15149 whole entry, looked up): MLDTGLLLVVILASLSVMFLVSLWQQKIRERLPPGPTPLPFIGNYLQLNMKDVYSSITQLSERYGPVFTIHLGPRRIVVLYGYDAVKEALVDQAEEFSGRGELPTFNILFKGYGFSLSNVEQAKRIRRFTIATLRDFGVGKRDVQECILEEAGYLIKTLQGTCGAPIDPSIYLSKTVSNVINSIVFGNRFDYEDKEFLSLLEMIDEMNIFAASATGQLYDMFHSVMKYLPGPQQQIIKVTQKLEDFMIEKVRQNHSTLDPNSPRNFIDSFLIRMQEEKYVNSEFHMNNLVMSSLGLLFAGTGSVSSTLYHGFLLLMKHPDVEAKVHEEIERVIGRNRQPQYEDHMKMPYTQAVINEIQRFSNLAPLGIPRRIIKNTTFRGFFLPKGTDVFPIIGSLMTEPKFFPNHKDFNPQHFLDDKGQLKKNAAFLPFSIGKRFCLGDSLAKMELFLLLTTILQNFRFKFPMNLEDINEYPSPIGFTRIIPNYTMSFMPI
# Method in brief: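 Cell-free recombinant rat CYP2A2 activity with fluorogenic substrate, fluorescence read 0.2 h after dosing. Chemicals screened at 10 uM in duplicate, hits then run in concentration-response up to 20 uM; signal loss versus acetonitrile baseline.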
# [10] = system: rat CYP2B1, gene 24300; assay: NVS_ADME_rCYP2B1: NovaScreen (NVS) CYP450-related Enzyme Activity (ADME) Assay for rat CYP2B1 (AID 2283117)
# Method in brief: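 Recombinant rat CYP2B1 with fluorogenic substrate, read at 0.75 h. Primary screen in duplicate at 10 uM; compounds meeting threshold (e.g., 30% inhibition) re-run in concentration-response up to 20 uM. Fitted against acetonitrile control.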
# [11] = biological target: rat CYP2C11, Cyp2c11 (gene 29277) (UniProt P08683); assay: NVS_ADME_rCYP2C11: NovaScreen (NVS) CYP450-related Enzyme Activity (ADME) Assay for rat CYP2C11 (AID 2283118)
# rat CYP2C11, Cyp2c11 (gene 29277), sequence (P08683 whole entry, looked up): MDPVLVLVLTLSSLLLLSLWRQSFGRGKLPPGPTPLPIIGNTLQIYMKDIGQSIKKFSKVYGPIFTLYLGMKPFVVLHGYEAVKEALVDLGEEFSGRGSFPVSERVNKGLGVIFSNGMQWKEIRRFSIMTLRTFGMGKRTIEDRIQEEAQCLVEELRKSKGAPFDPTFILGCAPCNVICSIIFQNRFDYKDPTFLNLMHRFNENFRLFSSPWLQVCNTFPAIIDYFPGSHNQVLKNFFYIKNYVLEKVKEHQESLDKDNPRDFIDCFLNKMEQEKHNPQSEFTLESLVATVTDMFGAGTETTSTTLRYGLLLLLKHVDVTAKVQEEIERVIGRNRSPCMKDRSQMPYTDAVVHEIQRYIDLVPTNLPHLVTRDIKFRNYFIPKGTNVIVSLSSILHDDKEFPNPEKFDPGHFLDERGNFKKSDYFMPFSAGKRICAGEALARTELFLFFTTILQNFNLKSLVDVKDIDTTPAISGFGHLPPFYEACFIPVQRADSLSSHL
# Method in brief: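 Cell-free recombinant rat enzyme with fluorescent substrate; readout 0.33 h after dosing, loss of signal versus acetonitrile control. Initial duplicate single-point at 10 uM; actives rerun in concentration series.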
# [12] = biological target: human CYP2D6, CYP2D6 (gene 1565) (UniProt P10635); assay: NVS_ADME_hCYP2D6: NovaScreen (NVS) CYP450-related Enzyme Activity (ADME) Assay for human CYP2D6 (AID 2283107)
# Method in brief: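 Cell-free assay using recombinant human CYP2D6 expressed in insect cells, with a fluorogenic substrate read after 1 h. Primary screen in duplicate at 10 uM; actives followed up in concentration series. Loss of signal fitted relative to acetonitrile.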
# [13] = biological target: human CYP1A1, CYP1A1 (gene 1543) (UniProt P04798); assay: NVS_ADME_hCYP1A1: NovaScreen (NVS) CYP450-related Enzyme Activity (ADME) Assay for human CYP1A1 (AID 2283100)
# human CYP1A1, CYP1A1 (gene 1543), sequence (P04798 whole entry, looked up): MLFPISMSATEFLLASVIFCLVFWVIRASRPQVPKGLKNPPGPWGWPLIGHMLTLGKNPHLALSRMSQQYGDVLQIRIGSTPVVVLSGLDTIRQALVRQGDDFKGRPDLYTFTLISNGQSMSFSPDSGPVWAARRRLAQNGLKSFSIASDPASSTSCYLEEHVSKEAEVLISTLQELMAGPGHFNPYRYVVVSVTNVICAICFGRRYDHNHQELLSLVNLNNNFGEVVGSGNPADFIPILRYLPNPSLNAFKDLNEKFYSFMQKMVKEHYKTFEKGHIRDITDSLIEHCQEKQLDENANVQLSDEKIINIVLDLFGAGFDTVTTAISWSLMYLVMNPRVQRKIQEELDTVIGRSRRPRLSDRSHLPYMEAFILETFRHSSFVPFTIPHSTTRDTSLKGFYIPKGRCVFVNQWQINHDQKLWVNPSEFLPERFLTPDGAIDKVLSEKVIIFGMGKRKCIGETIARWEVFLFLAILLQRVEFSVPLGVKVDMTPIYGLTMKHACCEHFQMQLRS
# Method in brief: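 Recombinant CYP1A1 with a fluorogenic substrate, cell-free, read 1 h after dosing; acetonitrile as negative control. Single-concentration screen at 10 uM in duplicate, then concentration-response up to 20 uM for chemicals meeting ~30% inhibition threshold.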
# [14] = biological target: human CYP2B6, CYP2B6 (gene 1555) (UniProt P20813); assay: NVS_ADME_hCYP2B6: NovaScreen (NVS) CYP450-related Enzyme Activity (ADME) Assay for human CYP2B6 (AID 2283101)
# human CYP2B6, CYP2B6 (gene 1555), sequence (P20813 whole entry, looked up): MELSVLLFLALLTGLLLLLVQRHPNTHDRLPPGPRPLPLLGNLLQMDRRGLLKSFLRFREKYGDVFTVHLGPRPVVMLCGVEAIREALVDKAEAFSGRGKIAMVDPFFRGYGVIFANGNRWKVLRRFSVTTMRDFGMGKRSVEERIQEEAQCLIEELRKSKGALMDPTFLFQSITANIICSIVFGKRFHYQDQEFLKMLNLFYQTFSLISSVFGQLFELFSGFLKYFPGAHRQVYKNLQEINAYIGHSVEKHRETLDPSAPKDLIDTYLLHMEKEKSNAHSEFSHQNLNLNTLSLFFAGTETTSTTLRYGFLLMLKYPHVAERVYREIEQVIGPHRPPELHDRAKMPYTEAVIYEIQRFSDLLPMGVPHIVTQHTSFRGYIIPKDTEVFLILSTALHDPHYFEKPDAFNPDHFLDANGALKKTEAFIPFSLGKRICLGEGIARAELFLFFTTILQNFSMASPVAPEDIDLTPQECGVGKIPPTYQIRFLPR
# Method in brief: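 Recombinant human CYP2B6 with fluorogenic substrate, read by fluorescence intensity 1 h after dosing. Primary screen in duplicate at 10 uM, actives followed in concentration series; signal loss relative to acetonitrile control.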
# [15] = biological target: Cytochrome P450 2C18 (Homo sapiens) (UniProt P33260); assay: NVS_ADME_hCYP2C18: NovaScreen (NVS) CYP450-related Enzyme Activity (ADME) Assay for human CYP2C18 (AID 2283103; active = hit-call score of the fitted dose curve at least 0.9, where 1 is the maximum; inactive = score below 0.9)
# Method in brief: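 Cell-free recombinant human CYP2C18 with fluorogenic substrate; fluorescence intensity read 0.5 h after dosing. Single-point screen at 10 uM in duplicate, then concentration-response up to 20 uM; loss of signal fitted against acetonitrile baseline.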
# [16] = biological target: rat CYP2C12, Cyp2c12 (gene 25011) (UniProt P11510); assay: NVS_ADME_rCYP2C12: NovaScreen (NVS) CYP450-related Enzyme Activity (ADME) Assay for rat CYP2C12 (AID 2283119)
# rat CYP2C12, Cyp2c12 (gene 25011), sequence (P11510 whole entry, looked up): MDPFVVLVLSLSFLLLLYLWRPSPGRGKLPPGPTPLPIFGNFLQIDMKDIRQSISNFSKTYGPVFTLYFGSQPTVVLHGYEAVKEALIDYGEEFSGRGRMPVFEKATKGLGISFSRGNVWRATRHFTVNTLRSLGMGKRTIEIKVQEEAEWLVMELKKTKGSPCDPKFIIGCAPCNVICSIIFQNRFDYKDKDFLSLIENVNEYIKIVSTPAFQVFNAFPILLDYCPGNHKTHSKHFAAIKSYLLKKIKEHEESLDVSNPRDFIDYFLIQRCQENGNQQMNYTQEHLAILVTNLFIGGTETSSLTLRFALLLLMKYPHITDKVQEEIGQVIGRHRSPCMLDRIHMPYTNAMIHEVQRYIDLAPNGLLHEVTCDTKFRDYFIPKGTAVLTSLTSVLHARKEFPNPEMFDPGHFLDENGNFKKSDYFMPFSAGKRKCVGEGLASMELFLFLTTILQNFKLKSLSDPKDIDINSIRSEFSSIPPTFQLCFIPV
# Method in brief: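 Cell-free recombinant rat CYP2C12 activity read by fluorescence 0.5 h after dosing; loss of signal versus acetonitrile control. Primary screen in duplicate at 10 uM; actives then run in concentration-response format.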
# [17] = system: rat CYP2C6, gene 293989; assay: NVS_ADME_rCYP2C6: NovaScreen (NVS) CYP450-related Enzyme Activity (ADME) Assay for rat CYP2C6 (AID 2283120)
# Method in brief: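 Cell-free recombinant rat CYP2C6 with fluorogenic substrate, read by fluorescence 1 h after dosing; acetonitrile as negative control. Primary screen at 10 uM in duplicate, actives then in concentration-response up to 20 uM.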
structure (smiles),measurement,setting,value
CCOP(=S)(OCC)Oc1ccc(S(C)=O)cc1 (stereo not given),outcome,[1],inactive
same,outcome,[2],inactive
same,AC50,[3],3.31 µM (active)
same,AC50,[4],0.528 µM (active)
Fc1ccc(C2(Cn3cncn3)OC2c2ccccc2Cl)cc1 (stereo not given),AC50,[5],1.86 µM (active)
same,AC50,[6],5.36 µM (active)
same,AC50,[3],6.5 µM (active)
same,AC50,[7],5.96 µM (active)
same,AC50,[4],1.56 µM (active)
same,AC50,[8],2.98 µM (active)
same,AC50,[9],0.353 µM (active)
same,AC50,[10],3.09 µM (active)
same,AC50,[11],0.974 µM (active)
Cn1sc(Cl)cc1=O,AC50,[1],6.46 µM (active)
same,outcome,[2],inactive
same,outcome,[6],inactive
same,AC50,[7],2.77 µM (active)
same,AC50,[4],5.77 µM (active)
CCC(=O)C(CC(C)N(C)C)(c1ccccc1)c1ccccc1 (stereo not given),outcome,[1],inactive
same,outcome,[2],inactive
same,AC50,[12],1.23 µM (active)
ClC(Cl)=C(Cl)C(Cl)=C(Cl)Cl,AC50,[1],31.7 µM (active)
same,outcome,[2],inactive
OCc1ccco1,AC50,[1],26.7 µM (active)
same,outcome,[2],inactive
same,outcome,[5],inactive
Clc1ccc(C2(Cn3cncn3)CC(Br)CO2)c(Cl)c1 (stereo not given),AC50,[5],5.55 µM (active)
same,outcome,[13],inactive
same,AC50,[14],1.16 µM (active)
same,AC50,[15],6.47 µM (active)
same,AC50,[3],6.63 µM (active)
same,AC50,[7],2 µM (active)
same,AC50,[4],0.243 µM (active)
same,AC50,[8],0.577 µM (active)
same,AC50,[9],0.0829 µM (active)
same,AC50,[10],0.0411 µM (active)
same,AC50,[11],1.59 µM (active)
same,AC50,[16],11 µM (active)
same,AC50,[17],4.68 µM (active)
COP(=S)(OC)Oc1ccc(S(=O)(=O)N(C)C)cc1,outcome,[1],inactive
same,outcome,[2],inactive
same,AC50,[3],0.0779 µM (active)
same,AC50,[4],0.19 µM (active)
CC12CC1(C)C(=O)N(c1cc(Cl)cc(Cl)c1)C2=O (stereo not given),outcome,[1],inactive
same,outcome,[2],inactive
same,outcome,[7],inactive
same,AC50,[8],0.881 µM (active)
same,AC50,[9],4.98 µM (active)
Oc1ccc(-c2ccccc2)cc1,outcome,[1],inactive
same,outcome,[2],inactive
same,AC50,[4],0.47 µM (active)
CC(C)(C)CC(C)(C)c1ccc(O)cc1,AC50,[1],5.84 µM (active)
same,AC50,[2],11.3 µM (active)
same,AC50,[14],6.7 µM (active)
Oc1cccc2cccnc12,AC50,[1],4.71 µM (active)
same,outcome,[2],inactive
same,outcome,[5],inactive
O=C(Nc1ccc2[nH]ccc2c1)c1cc2cc(F)ccc2n1Cc1cccc(F)c1,AC50,[1],6.62 µM (active)
same,AC50,[2],14.6 µM (active)
same,outcome,[6],inactive
CCOC(=O)/C=C(C)/C=C/C[C@@H](C)CCCC(C)C,AC50,[1],31.5 µM (active)
same,AC50,[2],33.1 µM (active)
CC(=O)C=C(C)C,outcome,[5],inactive
BrCCBr,outcome,[1],inactive
same,outcome,[2],inactive
same,outcome,[9],inactive
COP(=S)(OC)Oc1c(Cl)cc(C)cc1Cl,AC50,[1],31.6 µM (active)
same,outcome,[2],inactive
CC(C)C1CCC(Cc2ccc(Cl)cc2)C1(O)Cn1cncn1 (stereo not given),AC50,[9],0.106 µM (active)
same,AC50,[10],2.04 µM (active)
